Luciferase inh: inhibitors of firefly (Photinus pyralis) luciferase; P08659; purified P. pyralis luciferase, luminescence, biochemical; Potency, µM (titrated, usually from 115 µM), usual class: inhibitors; 2.5% of 76,000 active; also: nearly all actives have a fitted effect of over 65% in size
Target sequence (P08659 whole entry, looked up): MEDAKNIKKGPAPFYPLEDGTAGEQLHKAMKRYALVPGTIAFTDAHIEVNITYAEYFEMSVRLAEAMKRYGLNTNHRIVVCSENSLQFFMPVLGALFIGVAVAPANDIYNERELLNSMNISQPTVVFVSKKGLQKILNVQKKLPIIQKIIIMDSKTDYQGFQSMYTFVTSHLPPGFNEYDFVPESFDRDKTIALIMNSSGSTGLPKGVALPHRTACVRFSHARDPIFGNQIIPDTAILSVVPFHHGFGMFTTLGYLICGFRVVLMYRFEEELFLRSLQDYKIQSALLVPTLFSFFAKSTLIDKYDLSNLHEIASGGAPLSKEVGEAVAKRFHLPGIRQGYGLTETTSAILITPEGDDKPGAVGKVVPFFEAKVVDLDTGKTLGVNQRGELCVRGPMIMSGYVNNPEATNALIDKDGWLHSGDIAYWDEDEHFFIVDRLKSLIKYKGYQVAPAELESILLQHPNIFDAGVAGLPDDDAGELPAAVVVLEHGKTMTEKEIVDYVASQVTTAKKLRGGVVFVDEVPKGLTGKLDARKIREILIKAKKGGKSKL
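Luminescence read by CCD imaging after purified firefly luciferase (10nM final) was added to substrate buffer holding 10uM D-luciferin and 10uM ATP, pH 7.5, pre-dosed with compound.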
3T3 cytotox: cytotoxic compounds in NIH 3T3 cells; NIH 3T3 viability, CellTiter-Glo ATP luminescence, 48-72 h; Potency, µM (doses to about 96.7 µM), actives largely listed as inhibitors; 4.3% of 94,000 active; also: nearly all actives have a fitted effect of over 55% in size
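Cells were seeded at 400 per well, treated with pin-transferred compound, and kept 48 or 72 hr at 37 °C before CellTiter-Glo addition and luminescence imaging of cellular ATP.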
hNpr1 antagonist: blocks ANP-stimulated signaling of human Npr1 receptor; HEK293 hNpr1 GloSensor cGMP, ANP-stimulated luminescence; Potency, µM (doses to about 46.3 µM), most hits filed as inhibitors; 1.6% of 76,000 active; AID 1347048; calls by dose curve; also: nearly all actives have a fitted effect of over 60% in size
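Compound pre-incubated 30 min at room temperature on GloSensor-loaded HEK293 cells stably carrying hNpr1 and the pGS-40F cGMP biosensor. Stimulation uses hNppA at 0.1 nM final; luminescence is taken at baseline and 20 min post-agonist.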
HEK cytotox: cytotoxic compounds in HEK 293 cells; HEK 293 viability, ATP luminescence (CellTiter-Glo), 48-72 h; Potency, µM (top dose mostly 115 µM), actives largely listed as inhibitors; 6.6% of 94,000 active; AID 1345083; also: nearly all actives have a fitted effect of over 60% in size
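250 HEK 293 cells/well; compound by pintool; incubated 48 or 72 hr at 37 degree Celsius; CellTiter-Glo added, 10 min RT, luminescence imaged.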
Of the large screens only hits and unclear results are named; the others gave an inactive call. Shown are actives, neighbours in structure and some others; about 11% of the full set was active somewhere. Unless noted, calls follow the shape of the dose curve; as a rule, active = well fitted curve in the direction sought with a large enough effect; inconclusive = small, poorly fitted or top-dose-only effect, or another doubt; inactive = no such curve, though single readings can be large; an effect the other way counts as inactive or inconclusive.

COCCN1CCCC[C@]2(C[C@H](CO)[C@H](c3ccco3)N2C(=O)Cc2ccc(OC)cc2)C1=O	HEK cytotox inconclusive (no result: Luciferase inh, hNpr1 antagonist)
COc1ccc(CN2CCCCC23Cc2ccccc2CNC3=O)c(OC)c1 (stereo not drawn)	none (no result: Luciferase inh, hNpr1 antagonist)
Cc1cc(C(=O)N(Cc2ccncc2)Cc2cccc(OCCc3ccc(F)cc3)c2)n(C)n1	3T3 cytotox inconclusive, HEK cytotox inconclusive
CCOc1cc(C(=O)NC2CCN(c3cc(-c4cccs4)[nH]n3)C2)cc(OCC)c1OCC (stereo not drawn)	3T3 cytotox inconclusive, HEK cytotox 45µM
CN(C(=O)c1cc(-c2cc(Cl)cc(Cl)c2)nc2c1cnn2C)c1ccccc1	3T3 cytotox inconclusive, HEK cytotox 40µM (no result: Luciferase inh, hNpr1 antagonist)
Cc1ccc(C2NC(=O)N(CC(=O)Nc3ccc(C(F)(F)F)cc3)C3=C2C(=O)OC3)cc1 (stereo not drawn)	3T3 cytotox 32µM, hNpr1 antagonist inconclusive, HEK cytotox 25µM
NCC1Cn2cccc2CN1Cc1ccccc1 (stereo not drawn)	3T3 cytotox inconclusive, HEK cytotox inconclusive
COc1ccc(NC(=O)N2CCc3c(C(=O)Nc4ccccc4)cccc32)cc1	Luciferase inh inconclusive, 3T3 cytotox inconclusive, hNpr1 antagonist 4.5µM, HEK cytotox inconclusive
CC(C)c1ccc(CNC(=O)c2ccc(Cn3ccn4nc5c(c4c3=O)CCCC5)cc2)cc1	3T3 cytotox inconclusive
CCOc1ccc(C(=O)N2CCN(c3nnc4ccc(C(F)(F)F)cn34)CC2)cc1	3T3 cytotox inconclusive
COc1ncccc1Nc1cnc2ccc(N(C)Cc3ccc(F)cc3)nn12	3T3 cytotox inconclusive, hNpr1 antagonist inconclusive, HEK cytotox 45µM
O=C(Nc1cccc(F)c1)[C@@H]1C[C@@H](c2cccc(C(F)(F)F)c2)N(CC2CCOCC2)C1	3T3 cytotox 20µM, HEK cytotox 22µM
CCOC(=O)C1CCN(C(=O)c2nc3sccn3c2-c2cccc(C(F)(F)F)c2)CC1	none (no result: Luciferase inh, hNpr1 antagonist)
CC1(C)[C@H](Cc2cc(-c3ccc(F)cc3)on2)C[C@@H]1NC1CCC1	3T3 cytotox 35µM, HEK cytotox 40µM
CC(C)C[C@@H]1N[C@H](C(=O)N2CCOCC2)Cc2cn(Cc3nccn3C)c3cccc1c23	none
O=C(c1ccccn1)N1CC(Oc2ccc(F)cc2F)C1	none (no result: Luciferase inh, hNpr1 antagonist)
O=C(CN1C(=O)NC(c2ccc(Cl)cc2)C2=C1COC2=O)NCCc1ccc(Cl)cc1 (stereo not drawn)	3T3 cytotox inconclusive, HEK cytotox 45µM
Cc1ccc(CN2CCn3c(nn(-c4ccc(C(F)(F)F)cc4)c3=O)C2)cc1	3T3 cytotox inconclusive, HEK cytotox inconclusive
CCOc1ccc(C2Cn3nnc(-c4nc(-c5ccccc5)no4)c3CO2)cc1 (stereo not drawn)	Luciferase inh 8.9µM
Cn1cccc1CN1CC[C@@H]2C(=O)NCCCCCCN(Cc3ccncc3)[C@@H]2C1	HEK cytotox inconclusive
c1ccc(C2CCN(c3ccc4nnc(-c5ccccn5)n4n3)CC2)cc1	3T3 cytotox 32µM, HEK cytotox 63µM
COc1ccccc1NC(=O)Nc1ccc(-c2nnc3n2CCCC3)cc1	HEK cytotox inconclusive
CCOc1ccc(CC(=O)NC2CCN(c3cc(-c4cccs4)[nH]n3)C2)cc1 (stereo not drawn)	3T3 cytotox 16µM, HEK cytotox 45µM
CS(=O)(=O)N1CC2(CCN(CC3CCCCC3)C2)Cc2ccccc21 (stereo not drawn)	HEK cytotox inconclusive (no result: Luciferase inh, hNpr1 antagonist)
CNC(=O)c1ccc2nc(-c3cccnc3)oc2c1	3T3 cytotox inconclusive (no result: Luciferase inh, hNpr1 antagonist)
Cc1nc(CN2Cc3nc(-c4cc5ccccc5o4)ccc3OCC2=O)cs1	Luciferase inh inconclusive, 3T3 cytotox inconclusive, hNpr1 antagonist inconclusive, HEK cytotox 63µM
c1cnc2nc(C3CCNC3)[nH]c2c1 (stereo not drawn)	none
Cc1cc(C)c(CNC(=O)c2nc(-c3cccc(O)c3)cc3[nH]ccc23)c(=O)[nH]1	Luciferase inh inconclusive, 3T3 cytotox 50µM, HEK cytotox 79µM
CC(C)(C)NC(=O)NCc1nnc2n1C(C(=O)NCc1ccc(Cl)cc1)CC2 (stereo not drawn)	none (no result: Luciferase inh, hNpr1 antagonist)
N#Cc1ccc(CN2CCC3(CC2)CNC(=O)c2ccccc2O3)cc1	HEK cytotox inconclusive (no result: Luciferase inh, hNpr1 antagonist)
Cc1sc2ccn(CC(C)C)c(=O)c2c1C(=O)N1CCC(C)CC1	HEK cytotox 45µM
COCCn1c(C)cc(C(=O)N2CCC3(CC2)CC(C(=O)N2CCOCC2)N(C)C3)c1C (stereo not drawn)	none (no result: Luciferase inh, hNpr1 antagonist)
O=C(c1ccc2c(c1)OCO2)N1CCC2(CC1)N=C(c1ccccc1)NO2	Luciferase inh 40µM
COCC(=O)N1CCC2(CC1)OC(=O)N(Cc1ccc(O)cc1)C2(C)c1ccccc1 (stereo not drawn)	3T3 cytotox inconclusive
